# From PubChem BioAssay
# Mito fusion act = inhibitors of mitochondrial division or activators of mitochondrial fusion; S. cerevisiae fusion-defective mutant growth rescue, CellTiterGlo 48 h; Potency, µM (doses to about 46.1 µM), most hits filed as activators; actives 0.23% (n = 320,000); AID 485298; further: nearly all actives have a fitted effect of over 45% in size
#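 Growth-rescue viability read-out: after 48 h at the non-permissive 37C in glycerol/ethanol YPEG, yeast mitochondrial fusion mutants are measured by CellTiterGlo luminescence; compounds (23 nl pinned per well) restoring growth score as division inhibitors or fusion activators.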
# ClpP mod = qHTS Assay for Activators of ClpP; AID 651965, 2013; purified B. subtilis ClpP, FRET peptide cleavage, 20 min; ATP-dependent Clp protease proteolytic subunit (Bacillus subtilis (strain 168)), P80244; Potency, µM (top dose mostly 57.5 µM); actives 1.9% (n = 340,000); active means well fitted falling curve with a large enough effect; inconclusive means small, poorly fitted or top-dose-only effect; inactive means no such curve, though single readings can be large or run the other way; further: the source files actives as falling curves though it sought activators and does not explain the sign; nearly all actives have a fitted effect of over 65% in size
#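 ClpP 10 microg/mL final, pH 8 Tris/KCl buffer with BSA, glycerol, Tween-20; compound pinned in; FRET-FV substrate; RT 20 min; Ex320/Em430; ΔFRET vs ADEP 5.8 microM, DMSO, no enzyme.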
# p53 reactivator = re-activators of mutant p53; Potency, µM (doses to about 92.2 µM), hits mostly activators; actives 0.063% (n = 320,000); H1299 p53-A138V BP100-luciferase reporter, luminescence, 24 h; further: nearly all actives have a fitted effect of over 45% in size
#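 p53-null H1299 cells stably carrying temperature-sensitive p53-A138V and a BP100-luciferase reporter were pinned with compounds (4-point, 1:5 series) and held 24 hrs at 37 deg C. Luminescence was read 10 min after detection reagent.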
# Giardia killer = kills Giardia lamblia. activity change, % at 7.66 µM, hits read low. actives 0.15% (n = 340,000). Giardia lamblia trophozoite viability; in the data active means activity change below about -80%; inconclusive means between about -30% and that limit;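 further: parasites exposed to compound for two days anaerobically before the ATP read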
#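 Giardia lamblia trophozoites (100 cells/well) were incubated with compounds for 48 h at 37 deg C under anaerobic conditions. Viability was read as ATP content by one-step luminescence after 15-30 min at room temperature.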
# B2AR arrestin = agonists driving beta-arrestin recruitment to human beta2-adrenergic receptor; beta-arrestin recruitment to beta2AR, cell-based reporter; Potency, µM (series often up to 46.1 µM), actives largely listed as activators; actives 0.02% (n = 330,000); further: nearly all actives have a fitted effect of over 65% in size
# uPA generation = inhibitors of cell surface uPA generation; cell surface uPA generation assay, qHTS; Potency, µM (top dose mostly 38.3 µM), hits mostly inhibitors; actives 0.31% (n = 330,000); AID 540303; active means well fitted inhibition curve with a large enough effect; inconclusive means small, poorly fitted or top-dose-only effect; inactive means no such curve, though single readings can be large or run the other way; tested in mouse RAW 264.7 cells; further: nearly all actives have a fitted effect of over 55% in size
# Numbers stand for hits; – = inactive; ? = inconclusive; · = no result given; ! = a repeat was not active. An excerpt weighted towards active compounds, which were near 2.1% of everything screened. Unless noted, the call rests on the fitted dose curve; in most records, active means well fitted curve in the direction sought with a large enough effect; inconclusive means small, poorly fitted or top-dose-only effect, or another doubt; inactive means no such curve, though single readings can be large; an effect the other way counts as inactive or inconclusive.
SMILES,Mito fusion act,ClpP mod,p53 reactivator,Giardia killer,B2AR arrestin,uPA generation
Cc1ccc(/C(=N/Nc2ncnc3ccccc23)C(=O)O)cc1,–,·,?,–,11µM,–
CC(OC(=O)c1ccccc1Nc1ccc(SC(F)F)cc1)C(N)=O (configuration not stated),14µM,–,–,–,–,–
Cc1ccc(NC(=O)NCCOCCn2c(=O)oc3ccccc32)c(C)c1,·,–,·,·,·,·
O=[N+]([O-])c1cccc(-c2nc(NCc3ccccc3)c3ccccc3n2)c1,3.2µM,–,–,–,–,–
Cc1nc2c(C(=O)NCCC(C)C)c[nH]n2c(=O)c1Cl,–,31.6µM,–,–,–,–
COc1cccc(NC(=O)Nc2nccc(C)n2)c1,–,–,–,?,–,2.51µM
CN1CCc2cc3c(c4c2C1CC41CCC(=NO)CC1)OCO3 (configuration not stated),–,31.6µM,–,–,–,–
CC1(C)CC(=O)C2=C(C1)NC(Nc1nc3ccccc3o1)=NC2c1cccc(F)c1 (configuration not stated),·,?,·,–,·,·
COCCN1C(=O)C(=O)/C(=C(/O)c2ccc3c(c2)OCCO3)C1c1ccc(C(=O)OC)cc1 (configuration not stated),–,–,–,–,–,–
COc1ccc(-c2nc(CCNC(=O)c3ccccc3)cs2)cc1OC,·,25.1µM,·,·,·,·
C[N+]1(CC(=O)c2ccccc2)CCc2ccccc2C1 (configuration not stated),·,–,·,·,·,·
COc1ccccc1/C=C/C1(C(=O)NC2CCCC2)CC(=O)N1c1ccccc1 (configuration not stated),–,–,–,–,–,2.82µM
COc1ccc(CCNC(=O)C(=O)NCC(c2ccco2)S(=O)(=O)c2ccccc2)cc1OC (configuration not stated),·,–,·,·,·,·
COC(=O)C1=C(C)NC(C)=C(C(=O)OC)C1c1ccc(OC(=O)c2ccco2)cc1,–,18µM,–,–,–,–
Cc1cc(Cl)nc2nc(Cl)ccc12,·,–,·,·,·,·
CCOc1ccccc1CNC(=O)c1ccc2c(c1)sc1nc(-c3cccc(OC)c3)cn12,·,–,·,·,·,·
CN(Cc1ccccc1)c1nnc(NC(=O)Nc2cccc(Br)c2)s1,·,–,·,·,·,·
Cc1ccc(Cl)cc1-n1ncc2c(Nc3ccc4c(c3)OCCO4)ncnc21,·,–,·,·,·,·
CCOc1ccccc1CNC(=O)c1cc2occc2n1C,–,–,–,–,–,–
COc1ccc(N(C)C(=O)CCC(=O)Nc2ccc3nc(N4CCOCC4)cc(C)c3c2)c(OC)c1,–,28.2µM,–,–,–,·
COc1ccccc1Cc1c(-c2ccc(C#N)cc2)nc2ccc(C)cn12,·,–,·,·,·,·
CCCCn1c(-c2ccc(OC)cc2)nc2c(=O)n(C)c(=O)[nH]c21,–,–,–,–,–,–
O=S(=O)(c1ccc(Cl)cc1)c1nc(-c2cccs2)oc1SCc1ccc(F)cc1,·,–,·,·,·,·
COc1ccc(N2CCN(CCNC(=O)Nc3cccc(C)c3C)CC2)cc1,–,–,–,–,–,–
COc1ccc(S(=O)(=O)N2CCCCC2)cc1C(=O)N1CCCCCC1,·,14.1µM,·,–,·,–
SMILES,Mito fusion act,ClpP mod,p53 reactivator,Giardia killer,B2AR arrestin,uPA generation
O=S(=O)(NCc1ccccc1Cl)c1ccc(-c2cnc(C3CC3)o2)cc1,·,–,·,·,·,·
O=S(=O)(c1ccc2ccccc2c1)n1nc(-c2ccco2)nc1NCc1cccc(Cl)c1,·,–,·,·,·,·
CCOC(=O)c1c(CN2CCOCC2)oc2ccc(OC)cc12,–,–,–,–,–,–
CCOC(=O)c1c(C)[nH]c(C)c1C(=O)COC(=O)/C=C/c1cccc(F)c1,–,–,–,–,–,–
O=C(COc1ccc(S(=O)(=O)N2CCCCC2)cc1)N1CCCCCC1,–,32µM,–,–,–,–
CN(C)S(=O)(=O)c1ccc(N2C(=O)CC2(/C=C/c2ccccc2)C(=O)NC2CCCC2)cc1 (configuration not stated),–,–,–,–,–,–
OC(CN1CCC(Cc2ccc(F)cc2)CC1)c1ccc(Cl)cc1 (configuration not stated),2.9µM,·,·,·,·,·
CCOC(=O)N1CCN(C(=O)c2cn(CCOC)c(=O)c3c2c2ccccc2n3C)CC1,–,14.1µM,–,–,–,–
O=C(O)c1ccccc1-c1cc2ccccc2[nH]1,·,–,·,–,·,–
CCOC(=O)c1c(C)oc2nc(C)nc(N(C)Cc3ccccc3)c12,·,–,·,·,·,·
CCOC(=O)C1CCN(C(=O)CSc2n[nH]c(-c3ccc(F)cc3)n2)CC1,·,–,·,·,·,·
Cc1ccc(S(=O)(=O)c2c(N)n(-c3ccccc3)c3nc4ccccc4nc23)cc1,–,·,–,–,–,–
COc1ccc(-c2cn3nc(N4CCC(C(=O)NCc5ccccc5F)CC4)sc3n2)cc1,·,–,·,·,·,·
Cc1cc(OCC(=O)NNC(=O)c2ccncc2)ccc1C(C)C,–,4µM,–,–,–,–
Cc1cccc(NC(=O)CN2C(=O)S/C(=C\c3ccc(O)c([N+](=O)[O-])c3)C2=O)c1,–,·,–,?,–,–
CCOc1ccc(-c2nnc(-c3ccccc3)o2)cc1,–,28µM,?,–,–,–
CCOC(=O)c1nn(-c2cccc(C)c2)c2nc(-c3ccccc3)c(C#N)c(=O)n12,–,31.6µM,–,–,–,–
CCOc1ccccc1CNS(=O)(=O)c1ccc(-c2cnc(C3CC3)o2)cc1,–,–,–,–,–,0.28µM
COc1ccc(OC)c(CNC(=O)c2cnc3c(C)cccn3c2=O)c1,·,–,·,·,·,·
N=c1c2c(n(Cc3ccc(Br)cc3)c3c1CCC3)CCCC2,–,–,–,–,–,4µM
CC(=O)N1N=C(c2ccc(Br)cc2)CC1c1cn(C)c2ccccc12 (configuration not stated),–,28µM,–,–,–,–
CC1(C)O[C@H]2[C@@H](O1)[C@@H](C(=O)Nc1ccc(F)c(F)c1)O[C@@H]1OC(C)(C)O[C@@H]12,·,–,·,·,·,·
CCOc1ccc(CCn2c3c(c(=O)[nH]c2=O)C(NC(=O)c2ccccc2)(C(F)(F)F)C(=O)N3)cc1OCC (configuration not stated),·,–,·,·,·,·
CCN(CC)S(=O)(=O)c1ccc(C(=O)OCC(=O)Nc2ccc(-c3nc4ccc(C)cc4s3)cc2)cc1,–,?,?,?,–,–
O=C(CCCCn1c(=O)c2ccccc2n(CC(=O)Nc2ccccc2)c1=O)NCc1ccccc1Cl,·,–,·,·,·,·
COCCn1c(N)c(C(=O)NCc2cccs2)c2nc3ccccc3nc21,–,32µM,–,–,–,–
CCOC(=O)C1(C)NC(c2ccccc2F)C2C(=O)N(CC)C(=O)C21 (configuration not stated),–,28.2µM,–,–,–,–
COc1ccccc1CNC(=O)C1CCN(C2=NS(=O)(=O)C(c3ccc(C)c(C)c3)=C2C)CC1,·,–,·,·,·,·
CCOC(=O)c1sc2ccccc2c1S(=O)(=O)Nc1ccc(CC)cc1,·,–,·,·,·,·
CCCCN(CC)CCCNC(=O)c1cn(CC(C)C)c(=O)c2c1c1ccccc1n2C,–,20µM!,–,–,–,–
